PostGolgi yeast = growth inhibition of a yeast mutant, post-Golgi transport screen | 98,000 tested, 0.9% active | AID 739 | post-Golgi transport phenotypic cell assay | inhibition, % at 10 µM;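 also: yeast cells grown in 1536-well plates; yeast grown about 18 h at 30C before absorbance read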
CYP2C19 inh = blocks human cytochrome P450 2C19; 96,000 tested, 21% active; AID 778; inhibition, % at 5 µM; P33261; CYP2C19 Supersomes, luciferin-H EGE luminescence, 30 min;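 active = CYP2C19 inhibition above a set limit at 5 µM in the primary screen, cut at about 50% in these data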;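 also: plate controls were negative control wells for no effect and 2.5 mM tranylcypromine positive control for full effect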
Target sequence (P33261 whole entry, looked up): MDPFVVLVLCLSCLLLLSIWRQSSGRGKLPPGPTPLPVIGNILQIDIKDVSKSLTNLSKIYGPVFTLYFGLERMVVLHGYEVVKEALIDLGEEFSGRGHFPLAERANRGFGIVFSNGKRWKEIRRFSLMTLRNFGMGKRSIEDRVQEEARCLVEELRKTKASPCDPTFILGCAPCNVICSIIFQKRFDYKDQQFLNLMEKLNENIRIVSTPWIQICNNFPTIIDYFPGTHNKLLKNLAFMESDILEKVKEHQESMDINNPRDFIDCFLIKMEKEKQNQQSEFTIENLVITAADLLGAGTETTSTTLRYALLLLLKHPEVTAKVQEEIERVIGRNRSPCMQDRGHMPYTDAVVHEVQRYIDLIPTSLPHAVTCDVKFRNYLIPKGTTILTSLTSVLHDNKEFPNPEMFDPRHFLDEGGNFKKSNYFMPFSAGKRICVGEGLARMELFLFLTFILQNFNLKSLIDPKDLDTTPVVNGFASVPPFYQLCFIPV
PostGolgi ctrl = yeast control strain growth, post-Golgi counter-screen | efflux-deficient yeast background strain, growth absorbance A615, 16 h | inhibition, % at 10 µM | 98,000 tested, 5% active | AID 738
CYP2C19 activ = increases human CYP2C19 enzyme activity; P33261; recombinant CYP2C19, luciferin-H EGE luminescence; stronger effect = higher value; 0 = fully inhibited enzyme, 1 = untreated enzyme; activation factor at 5 µM; 96,000 tested, under 10 active;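 active = activation factor of at least 2 at 5 µM in the primary screen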;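 also: 0 = wells with 2.5 mM tranylcypromine and 1 = vehicle-only wells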
CYP2C9 inhib = inhibitors of human CYP2C9; P11712; CYP2C9 Supersomes, luciferin-H conversion, luminescence; 96,000 tested, 20% active; inhibition, % at 5 µM;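 active = blocking of liver enzyme CYP2C9 beyond about 50% at 5 µM, limit read from the data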
CYP2C9 activ = CYP2C9 (human) activation; P11712; recombinant CYP2C9, luciferin-H conversion, luminescence; stronger effect = higher value; factor 1 = untreated enzyme, 0 = blocked; activation factor at 5 µM; 96,000 tested, 1.4% active; AID 1024;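 active = activation factor of 2 or more for CYP2C9 at a 5 µM dose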;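 also: 0 = sulfaphenazole-blocked wells and 1 = vehicle-only wells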
The depositor's hits bear a star. A selection: hits, their analogues and other compounds. The true share with any hit is near 32%. Rule as the data show it, unless noted: active = inhibition above about 30%; inactive = the rest.

Screening O=C(NCc1ccco1)c1ccccc1NS(=O)(=O)c1cccs1 returned PostGolgi yeast -6, CYP2C19 inh 81*, PostGolgi ctrl -3, CYP2C19 activ 0.2, CYP2C9 inhib 72* and CYP2C9 activ 0.3.
`CCCCOCCCNc1ncnc2c1[nH]c1ccccc12` gave PostGolgi yeast 3, CYP2C19 inh 52*, PostGolgi ctrl 4, CYP2C19 activ 0.5, CYP2C9 inhib 66* and CYP2C9 activ 0.3.
CCCCN(CCCNC(=O)c1c(C)cc(=O)oc1C)c1ccccc1 was read as PostGolgi yeast -7, CYP2C19 inh 51*, PostGolgi ctrl 32*, CYP2C19 activ 0.5, CYP2C9 inhib 90* and CYP2C9 activ 0.1.
CO/N=C/c1cc([N+](=O)[O-])ccc1Sc1ccc(C)cc1 was read as PostGolgi yeast 9, CYP2C19 inh 65*, PostGolgi ctrl 2, CYP2C19 activ 0.4, CYP2C9 inhib 64* and CYP2C9 activ 0.4.
O=C1OC(c2ccccc2)=N/C1=C\N1CCCCC1 was read as PostGolgi yeast 3, CYP2C19 inh 30, PostGolgi ctrl 13, CYP2C19 activ 0.7, CYP2C9 inhib -2 and CYP2C9 activ 1.
Screening FC(F)(F)c1cnc(/C=C/Nc2ccccc2Cl)c(Cl)c1 returned PostGolgi yeast -8, CYP2C19 inh -2, PostGolgi ctrl 2, CYP2C19 activ 1, CYP2C9 inhib 24 and CYP2C9 activ 0.8.
For O=C(CCc1c[nH]c2ccccc12)NC1CC1 the results were PostGolgi yeast 13, CYP2C19 inh 40, PostGolgi ctrl 3, CYP2C19 activ 0.6, CYP2C9 inhib 7 and CYP2C9 activ 0.9.
`C=CCOC(=O)C1=C(C)Nc2nnnn2C1c1cccc(OC)c1OC` (stereo unspecified) gave PostGolgi yeast 9, CYP2C19 inh 59*, PostGolgi ctrl 3, CYP2C19 activ 0.4, CYP2C9 inhib 83* and CYP2C9 activ 0.2.
Screening N#Cc1c(/N=C/c2ccco2)oc(-c2ccccc2)c1-c1ccccc1 returned PostGolgi yeast -5, CYP2C19 inh 49, PostGolgi ctrl 28, CYP2C19 activ 0.5, CYP2C9 inhib 73* and CYP2C9 activ 0.3.
For Cc1cc(C(=O)OCC(=O)Nc2cc(C)on2)c2ccccc2n1 the results were PostGolgi yeast -3, CYP2C19 inh 56*, PostGolgi ctrl -4, CYP2C19 activ 0.4, CYP2C9 inhib 21 and CYP2C9 activ 0.8.
Screening CN(C)CCCNC(=O)CC(c1ccccc1)c1ccccc1O (stereo unspecified) returned PostGolgi yeast 17, CYP2C19 inh -18, PostGolgi ctrl 11, CYP2C19 activ 1.2, CYP2C9 inhib -17 and CYP2C9 activ 1.2.
Screening Cc1cccc(Oc2nc(-c3cccc([N+](=O)[O-])c3)nc3ccccc23)c1C returned PostGolgi yeast -5, CYP2C19 inh -2, PostGolgi ctrl 10, CYP2C19 activ 1, CYP2C9 inhib 11 and CYP2C9 activ 0.9.
For Cc1cc(C)n2nc(C(=O)Nc3ccc4c(c3)OCO4)nc2n1 the results were PostGolgi yeast 4, CYP2C19 inh 7, PostGolgi ctrl 3, CYP2C19 activ 0.9, CYP2C9 inhib 4 and CYP2C9 activ 1.
`CC1=CC(c2ccccc2)n2nc(N3C(=O)C4CC=CCC4C3=O)nc2N1` (stereo unspecified) gave PostGolgi yeast 6, CYP2C19 inh 1, PostGolgi ctrl 2, CYP2C19 activ 1, CYP2C9 inhib 10 and CYP2C9 activ 0.9.
Screening Cc1ccc(NC(=O)C2(NC(=O)c3cccc(N4C(=O)CSC4c4ccccc4)c3)CCCCC2)cc1 (stereo unspecified) returned PostGolgi yeast -9, CYP2C19 inh 4, PostGolgi ctrl 3, CYP2C19 activ 1, CYP2C9 inhib 84* and CYP2C9 activ 0.2.
Screening O=C(O)c1cnn(-c2ccccc2)c1-c1ccccc1 returned PostGolgi yeast 19, CYP2C19 inh 8, PostGolgi ctrl 15, CYP2C19 activ 0.9, CYP2C9 inhib 15 and CYP2C9 activ 0.9.
For Cc1ccc(C(=O)Nc2ccc3c(c2)OCO3)cc1 the results were PostGolgi yeast -5, CYP2C19 inh 38, PostGolgi ctrl 8, CYP2C19 activ 0.6, CYP2C9 inhib 27 and CYP2C9 activ 0.7.
Screening CCOc1ccc2[nH]c(=O)c(CN(CCOC)C(=O)N3CCOCC3)cc2c1 returned PostGolgi yeast 12, CYP2C19 inh -1, PostGolgi ctrl 5, CYP2C19 activ 1, CYP2C9 inhib 5 and CYP2C9 activ 1.
Screening O=C(O)c1sccc1SCc1ccc(Cl)cc1Cl returned PostGolgi yeast 4, CYP2C19 inh -4, PostGolgi ctrl 1, CYP2C19 activ 1, CYP2C9 inhib 54* and CYP2C9 activ 0.5.

Assay outcomes from PubChem BioAssay.
